Screen size: about 330,000 compounds; about 1,900 (0.58%) were called active. Another 4% or so got no clear call; they are omitted. Rule as the data show it: inconclusive = inhibition above about 70% without an active follow-up result; inactive = below that. A selection follows. Results with a measured potency or affinity are listed apart.
Experiment: M. tuberculosis growth inhibition, HTS (AID 449762);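 also: bacterial growth assessed after seven days of incubation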
Details: M. tuberculosis H37Rv growth inhibition, 7H9 media; at 25 µM; active compounds read high

Q: With `COc1ccc(-c2ccc(-c3nnn(CC(C)=O)n3)cc2)cc1` as the compound, how does the inhibition read?
A: 12.6% (inactive)

Q: For `COc1cccc(CN(C)C(=O)C(CCSC)NS(=O)(=O)c2ccc3c(c2)OCCO3)c1OC` (stereo unspecified), which inhibition is on record?
A: -2% (inactive)

Q: For `CCCCn1cnc2c(oc3nc4c(cc32)CCCC4)c1=O`, which inhibition is on record?
A: 5.81% (inactive)

Q: With `Oc1ccc2ccccc2c1/C=N/c1nccs1` as the compound, how does the inhibition read?
A: 0.82% (inactive)

Q: With `Oc1ccc2ccccc2c1N=Nc1ccccc1F` as the compound, how does the inhibition read?
A: -3.05% (inactive)

Q: Which inhibition does the source give for `CCOC(=O)c1sc(NC(=O)C(OC(C)=O)c2ccccc2)nc1C` (stereo unspecified) here?
A: -4.59% (inactive)

Q: With `O=C(O)c1cc(C(F)(F)F)nc2c(C(F)(F)F)cccc12` as the compound, how does the inhibition read?
A: -3.33% (inactive)

Q: For `COc1ccc(OC)c(C(O)C2CCCCN2)c1` (stereo unspecified), which inhibition is on record?
A: 0.57% (inactive)

Q: Which inhibition does the source give for `Cc1sc2nc(-c3ccc(Br)cc3)oc(=O)c2c1C` here?
A: 7.29% (inactive)

Q: Which inhibition does the source give for `O=C1[C@@H]2Cc3c([nH]c4ccccc34)CN2C(=O)CN1CCCCCO` here?
A: -3.43% (inactive)

Q: With `c1ccc(Nc2ccccc2Nc2ccccn2)nc1` as the compound, how does the inhibition read?
A: -3.39% (inactive)

Q: With `c1ccc(Nc2ccccn2)nc1` as the compound, how does the inhibition read?
A: 4.45% (inactive)

Q: Which inhibition does the source give for `O=C(NC1CCS(=O)(=O)C1)/C(=C/c1ccco1)NC(=O)c1ccccc1` (stereo unspecified) here?
A: -0.22% (inactive)

Q: Which inhibition does the source give for `CCC[C@H](N[C@@H](CCC)[C@H](O)c1ccccc1)[C@H](O)c1ccccc1` here?
A: -2.74% (inactive)

Q: Which inhibition does the source give for `O=C(Nc1ccc(F)cc1)c1ccc(S(=O)(=O)NCC2CCCO2)cc1` (stereo unspecified) here?
A: 0.17% (inactive)

Q: With `Cc1ccc(OCCNC(=O)CCNS(=O)(=O)c2ccc3ccccc3c2)cc1` as the compound, how does the inhibition read?
A: 1.14% (inactive)

Q: With `Cc1nn(C)c(C)c1NC(=O)c1cc2nc(-c3ccco3)cc(C(F)(F)F)n2n1` as the compound, how does the inhibition read?
A: -8.4% (inactive)

Q: Which inhibition does the source give for `O=C(Nc1cnn(Cc2ccccc2)c1)c1cc2nc(-c3ccco3)cc(C(F)(F)F)n2n1` here?
A: 1.16% (inactive)

Q: For `COCCCN1C(=O)c2ccc(C(=O)NCCc3ccccc3)cc2C1=O`, which inhibition is on record?
A: 0.01% (inactive)

Q: For `O=[N+]([O-])c1ccc(C2CN=C(Nc3ccccc3)S2)cc1` (stereo unspecified), which inhibition is on record?
A: 0.07% (inactive)

Q: With `CC1CN=C(Nc2ccccc2)S1` (stereo unspecified) as the compound, how does the inhibition read?
A: 1.32% (inactive)

Q: Which inhibition does the source give for `Cc1cc2c(OCC(O)CN3CCCCC3)cccc2[nH]1` (stereo unspecified) here?
A: -0.02% (inactive)

Q: For `COc1cc(C(=O)ONC(=O)c2ccc(OC(F)F)cc2)cc(OC)c1OC`, which inhibition is on record?
A: 0.02% (inactive)

Q: Which inhibition does the source give for `O=C(NCc1ccc(Cl)cc1)C1CCCN(c2cnccn2)C1` (stereo unspecified) here?
A: 3.46% (inactive)

Q: With `O=C(COc1ccc(S(=O)(=O)N2CCOCC2)cc1Cl)NCCN1CCOCC1` as the compound, how does the inhibition read?
A: 0.71% (inactive)

Q: For `Nc1c(-c2cccs2)cnn1-c1nc(-c2ccc(F)cc2)cs1`, which inhibition is on record?
A: -11.5% (inactive)

Q: Which inhibition does the source give for `COc1ccc(-c2csc(-n3ncc(-c4ccccn4)c3N)n2)cc1` here?
A: 1.41% (inactive)

Q: Which inhibition does the source give for `COc1ccc(-c2n[nH]c(=S)n2CC(C)C)cc1` here?
A: -17.2% (inactive)

Q: Which inhibition does the source give for `CN(C)CCCN(C(=O)c1ccc(C(=O)c2ccccc2)cc1)c1nc2cc3c(cc2s1)OCCO3` here?
A: 2.4% (inactive)

Q: For `Cn1cc(C(=O)c2ccccc2C(=O)O)cc1C(=O)C(Cl)(Cl)Cl`, which inhibition is on record?
A: 1.33% (inactive)

Q: With `C=CCNC(=S)NNC(=O)c1cccc2ccccc12` as the compound, how does the inhibition read?
A: -8.25% (inactive)

Q: With `CN(c1ccccc1)S(=O)(=O)c1ccc(C(=O)OCC(=O)NCc2cccs2)cc1` as the compound, how does the inhibition read?
A: -2.53% (inactive)

Q: With `CCN1C(N(C)CCc2cccs2)=N[C@@H](c2ccccc2)C(C(=O)OC)=C1C` as the compound, how does the inhibition read?
A: -2.75% (inactive)

Q: For `CCN1C(=O)N[C@@H](c2cccc(C(F)(F)F)c2)C(C(=O)OC)=C1C`, which inhibition is on record?
A: -2.1% (inactive)

Q: For `C=CC[C@@H](Cc1ccc(F)cc1)C(=O)OC[C@H]1CCCN1C(=O)[C@@H](CC=C)CC(=O)N[C@@H](CO)Cc1ccccc1`, which inhibition is on record?
A: -0.18% (inactive)

Q: For `O=C(SCC(O)C(O)CS)c1cccs1` (stereo unspecified), which inhibition is on record?
A: -1.44% (inactive)

Q: With `COc1ccc(C(=O)NN=C2CCCC2)c(OC)c1` as the compound, how does the inhibition read?
A: -0.32% (inactive)

Q: With `O=C(C1CCCCC1)N1CCc2ccccc21` as the compound, how does the inhibition read?
A: 0.1% (inactive)

Q: For `O=C(C1CCC1)N1CCc2cc(S(=O)(=O)N3CCCCC3)ccc21`, which inhibition is on record?
A: -8.32% (inactive)

Q: Which inhibition does the source give for `O=C(Nc1ccncc1)c1cc(-c2cccc(Br)c2)nc2ccccc12` here?
A: -13.1% (inactive)

Q: With `CCn1nc(NS(=O)(=O)c2ccc([N+](=O)[O-])cc2)c2cc3cc(C)ccc3nc21` as the compound, how does the inhibition read?
A: 2.04% (inactive)

Q: For `COc1cccc(C(=O)OC(C)C(=O)Nc2ccc3c(c2)OCO3)c1` (stereo unspecified), which inhibition is on record?
A: -7.8% (inactive)

Q: With `COc1ccc(-n2nc(C(=O)NCC(=O)N3CCCCCC3)c3ccccc3c2=O)cc1OC` as the compound, how does the inhibition read?
A: -4.92% (inactive)

Q: For `COc1ccc(Cn2cnc3c(N)c(C)c(C)cc32)cc1`, which inhibition is on record?
A: -12.4% (inactive)

Q: For `COC(=O)CSc1nc(SCc2ccccc2Cl)nc2c1CCCC2`, which inhibition is on record?
A: -6.09% (inactive)

Q: With `CN(C)c1nc(SCc2ccccc2Cl)nc2c1CCCC2` as the compound, how does the inhibition read?
A: 20.2% (inactive)

Q: For `CC(C)OC(=O)c1nnn(-c2nonc2N)c1CN1CCCCCC1`, which inhibition is on record?
A: -9.91% (inactive)

Q: Which inhibition does the source give for `Cc1ccc(OCc2cc(C(=O)NCCn3cccn3)no2)cc1C` here?
A: 10.8% (inactive)

Q: With `COc1ccc(C(=O)NC(NC(=S)Nc2ccc(S(N)(=O)=O)cc2)C(Cl)(Cl)Cl)cc1` (stereo unspecified) as the compound, how does the inhibition read?
A: -5.71% (inactive)

Q: For `Oc1ccc(C2=CCNCC2)cc1O`, which inhibition is on record?
A: -1.15% (inactive)

Q: Which inhibition does the source give for `CN1c2ccc([N+](=O)[O-])cc2N(C)C1(C)c1ccccc1` (stereo unspecified) here?
A: -1.96% (inactive)

Q: Which inhibition does the source give for `CN1c2ccccc2N(C)C1(C)c1ccccc1` here?
A: 4.29% (inactive)

Q: With `Cc1cc(/C=C2/SC(=S)N(c3cccc(Cl)c3)C2=O)c(C)n1-c1cccnc1` as the compound, how does the inhibition read?
A: 59.7% (inactive)

Q: Which inhibition does the source give for `Cc1cc(C=C2C(=O)N(C)C(=S)N(C)C2=O)c(C)n1-c1cccnc1` here?
A: -1.48% (inactive)

Q: Which inhibition does the source give for `COc1cccc(CCc2nnc(CCC(=O)N3CCN(Cc4ccccn4)CC3)o2)c1` here?
A: -0.82% (inactive)

Q: With `COc1ccccc1C(=O)c1c(C)c(CCC#N)n2ccccc12` as the compound, how does the inhibition read?
A: 2.58% (inactive)

Q: Which inhibition does the source give for `O=C(COC(=O)C12CC3CC(CC(C3)C1)C2)N1CCN(S(=O)(=O)c2ccccc2)CC1` here?
A: 6.15% (inactive)

Q: With `CN(C1CCCCC1)S(=O)(=O)c1ccc(SCC(=O)NC(C)(C)C)nc1` as the compound, how does the inhibition read?
A: -0.68% (inactive)

Q: With `CN(C)C(=O)Oc1c(Cl)cc(Cl)c2cccnc12` as the compound, how does the inhibition read?
A: 0.5% (inactive)

Q: For `CN1CCN(Cc2cc(Cl)c3cccnc3c2OC(=O)c2cccs2)CC1`, which inhibition is on record?
A: -8.53% (inactive)

Q: For `CN1C(=O)CC(N2CCN(CCN=CC3=C(O)CC(C)(C)CC3=O)CC2)C1=O` (stereo unspecified), which inhibition is on record?
A: 9.46% (inactive)

From PubChem BioAssay AID449762 (Southern Research Specialized Biocontainment Screening …, 2010)
